# Data published in the supplement of paper PMC12494721.
# Where a name gives a salt, the structure may show the parent alone. Values without a mark were called inactive.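 How the source made its calls: for the amine columns active = adjusted P below 0.05 in both replicates with a change the same way and a mean fold change under 0.8 or over 1.25; inactive = the rest.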
# Tested on: Escherichia coli IAI1
# Assay: fold change of Putrescine concentration vs plate DMSO controls (fold change (ratio)); higher = more amine produced, active = hit call of the paper (significant change in both replicates, either direction)
# Details: incubation time: 27 h, anaerobic, 37 °C
# Procedure, shortened: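 In 80 µL wells, cultures of four gut bacterial strains in mGAM started at OD 0.1 before a 1:1 dilution and grew anaerobically at 37 °C for 27 h. Compounds were added to 20 µM final, except sweeteners at 50 µM final. After extraction of whole cultures with cold acetonitrile/methanol plus 0.1% formic acid and centrifugation, amines were measured by LC–triple-quadrupole MS in dynamic MRM mode against external calibration curves, with within-batch drift correction. Values give fold change over DMSO controls on the same plate, averaged across 2 biological replicates.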
row,Structure (SMILES),fold change of Putrescine concentration
1,CC1=C(C(=O)O)N2C(=O)[C@@H](NC(=O)[C@H](N)c3ccccc3)[C@H]2SC1 [Cephalexin monohydrate] (20 µM),0.911
2,CCCSc1nc(N[C@@H]2C[C@H]2c2ccc(F)c(F)c2)c2nnn([C@@H]3C[C@H](OCCO)[C@@H](O)[C@H]3O)c2n1 [Ticagrelor] (20 µM),1.04
3,Cc1cc(NS(=O)(=O)c2ccc(N)cc2)nc(C)n1 [Sulfisomidine] (20 µM),0.985
4,CN1CCN(C(c2ccccc2)c2ccc(Cl)cc2)CC1 (configuration not stated) [Chlorcyclizine hydrochloride] (20 µM),1.14
5,OC[C@H](O)C(O)[C@@H](O)CO [L-Arabinitol] (50 µM),1.06
6,CC(C)COC(=O)OCN1C(=O)CN(CCN2CC(=O)N(COC(=O)OCC(C)C)C(=O)C2)CC1=O [Sobuzoxane] (20 µM),0.986
7,CCCNC(=O)NS(=O)(=O)c1ccc(Cl)cc1 [Chlorpropamide] (20 µM),0.938
